Compound activity as filed in PubChem BioAssay.
Nrf2 activator = qHTS of Nrf2 Activators | AREc32 ARE-luciferase reporter (MCF7-derived line), luminescence, 24 h | Potency, µM (highest dose often 46.1 µM), usual class: activators | 0.31% of 410,000 active | AID 624171, 2012; also: nearly all actives have a fitted effect of over 65% in size
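Quantitative high-throughput format: AREc32 reporter cells, 1000 per well, received compound by pin transfer and were incubated 24 hr at 37 deg C, 5% CO2, before Steady-Glo luminescence detection.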
Nrf2 block = Nrf2 qHTS screen for inhibitors; A549 ARE-Fluc reporter, luciferase luminescence, 18-24 h; Potency, µM (series often up to 46 µM), actives largely listed as inhibitors; 2.1% of 360,000 active; also: nearly all actives have a fitted effect of over 60% in size
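Nrf2 activity is the BugLite luminescence, read 15 min after reagent at room temperature, following CellTiter-Fluor cytotoxicity readout (30 min, 37C). Compound titrations were applied for 18-24 h to 5000 A549 ARE_Fluc cells/well in 5% FBS OPTI-MEM.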
Pin1 inh = qHTS Assay to Find Inhibitors of Pin1. Peptidyl-prolyl cis-trans isomerase NIMA-interacting 1 (Homo sapiens), Q13526. Pin1 FP peptide displacement, HiFluor488, 10 min. Potency, µM (top dose mostly 115 µM), actives largely listed as inhibitors. 0.009% of 390,000 active; active = well fitted inhibition curve with a large enough effect in the polarisation, with a control signal flat, not every such curve was filed as active; inconclusive = small, poorly fitted or top-dose-only effect, or effect the other way, or a change in a side signal; inactive = no such curve, though single readings can be large or run the other way; the % refers to the polarisation
Target sequence (Q13526 whole entry, looked up): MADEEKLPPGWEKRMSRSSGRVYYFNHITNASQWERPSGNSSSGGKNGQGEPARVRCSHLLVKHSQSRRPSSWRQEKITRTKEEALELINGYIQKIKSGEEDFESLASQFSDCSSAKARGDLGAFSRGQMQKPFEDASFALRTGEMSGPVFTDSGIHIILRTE
A549 viability = Nrf2 qHTS screen for inhibitors: counterscreen for cytotoxicity; 0.16% of 390,000 active; A549 ARE-Fluc cells, CellTiter-Fluor viability, 18-24 h; AID 504648, 2011; Potency, µM (doses to about 46 µM), hits mostly inhibitors
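A549 ARE_Fluc cells in 5% FBS OPTI-MEM were exposed to compounds in concentration-response for 18-24 h at 37 deg C. Viability was read by CellTiter-Fluor fluorescence (Ex 405/Em 525) after 30 min, before the luciferase read.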
Large screens that a line does not name were inactive. Most compounds without a hit are left out; they make up all but 2.2% or so of the library. Unless noted, calls follow the shape of the dose curve; as a rule, active = well fitted curve in the direction sought with a large enough effect; inconclusive = small, poorly fitted or top-dose-only effect, or another doubt; inactive = no such curve, though single readings can be large; an effect the other way counts as inactive or inconclusive.

CC(C)Cn1c(N)c(C(=O)COC(=O)c2ccccc2C(=O)c2ccccc2)c(=O)n(C)c1=O	Nrf2 block 13µM
O=C(CSc1nc(-c2ccc(F)cc2)[nH]c1-c1ccc(F)cc1)Nc1ccc2c(c1)OCO2	Nrf2 block 16µM, A549 viability inconclusive
Cc1ccc(-n2ncc3c(NCCC4=CCCCC4)ncnc32)cc1C	none (no result: Nrf2 block)
COCCNC(=O)C(=O)N/N=C/c1cccs1	none
Cc1noc(C)c1S(=O)(=O)N(C)C[C@H]1Oc2c(NC(=O)Nc3ccc(C(F)(F)F)cc3)cccc2C(=O)N([C@H](C)CO)C[C@@H]1C	Nrf2 block 20.6µM
O=C(Nc1ccccn1)c1csc2c1CCCC2	Nrf2 activator 5µM, Nrf2 block inconclusive
COc1ccc(/C=N\NC(=O)COc2ccc(C(C)(C)C)cc2)cc1Cn1nc(C)cc1C	A549 viability 14.6µM (no result: Nrf2 block)
CCOC(=O)c1c(C)[nH]c(C(=O)OC(C)C(=O)Nc2ccccc2OC)c1C (stereo not given)	Nrf2 block 15µM
COc1ccc(NC(=O)C2CCN(S(=O)(=O)c3ccc(N4CCCC4=O)cc3)CC2)c(OC)c1	none
O=S(=O)(c1ccc2c(c1)OCCO2)N1CCN(S(=O)(=O)c2ccccc2Cl)CC1	none (no result: Nrf2 activator)
CN(C)S(=O)(=O)c1ccc(C(=O)Nc2nc(-c3cc4ccccc4o3)cs2)cc1	Nrf2 block 6.5µM
COc1ccc2c(C)c(CC(=O)N3CCN(C(=O)C4COc5ccccc5O4)CC3)c(=O)oc2c1 (stereo not given)	Nrf2 block 23µM
COc1ccc(-c2nnc(SCC(=O)N(Cc3ccccc3)C(C)(C)C)o2)cc1OC	Nrf2 block 23µM
COc1ccc(NS(=O)(=O)c2c(C)cc(C)cc2C)cc1	Nrf2 block 20.6µM, A549 viability inconclusive
O=C(Nc1ccccc1C(F)(F)F)N1CCC2(CC1)Oc1ccccc1C(=O)N2Cc1ccccc1F	none
COc1cc(OC)cc(C(=O)Nc2ccc(-c3nc4cc(C(C)C)ccc4o3)cc2)c1	Nrf2 block 14.6µM, Pin1 inh inconclusive
CCOCCCNC(=O)c1cc(Sc2ccc(C)cc2)nc2ccccc12	Nrf2 block 23µM
CCCN(CCC)S(=O)(=O)c1ccc(C(=O)N2CCCc3ccccc32)cc1	Nrf2 block 18µM
COc1ccc(NC(=O)C2CCCN(S(=O)(=O)c3ccc4c(c3)CCCN4C(C)=O)C2)cc1 (stereo not given)	none
Cc1ccc(S(=O)(=O)/N=C2\C=C(Nc3ccc(O)cc3)C(=O)c3ccccc32)cc1	Nrf2 block 18µM, A549 viability 16µM
CNc1ccc(Br)cc(C(=O)/C=C/c2cc(OC)ccc2OC)c1=O	Nrf2 activator 14.1µM, Nrf2 block inconclusive, Pin1 inh inconclusive, A549 viability inconclusive
CCN(CC)S(=O)(=O)c1cc(NC(=O)C(C)N2CCc3ccccc32)ccc1C (stereo not given)	Nrf2 block inconclusive
O=S(=O)(c1ccc2c(c1)OCCO2)N1CCN(S(=O)(=O)c2ccc(Cl)cc2F)CC1	Pin1 inh inconclusive (no result: Nrf2 activator)
CC(=O)N1CC(C)Sc2ccc(S(=O)(=O)NCCc3ccccc3)cc21 (stereo not given)	Nrf2 block inconclusive
COc1ccc(CNC(=O)C2CCCN(S(=O)(=O)c3ccc4c(ccn4C)c3)C2)c(OC)c1 (stereo not given)	none (no result: Nrf2 block)
COc1ccc2c(c1)c(/C=C/c1cc[n+](C)cc1)cn2C	Nrf2 block 11.6µM, Pin1 inh inconclusive
CC(C)c1ccc(NC(=O)N2CCOCC2)cc1	none
O=C(Nc1ccc(F)cc1)c1cccc(N2C(=O)C3C4C=CC(C4)C3C2=O)c1 (stereo not given)	none
CN=c1scc(-c2ccccc2F)n1/N=C/c1ccc[nH]1	Nrf2 block inconclusive
Cc1c(C(=O)N2CCc3ccccc3C2)sc2nc(-c3ccccc3)cn12	none
COc1cccc(C2C(C#N)=C(NC(=O)CCc3ccccc3)Oc3ccc4ccccc4c32)c1 (stereo not given)	none (no result: Nrf2 activator)
Cc1nn(C)c(C)c1NS(=O)(=O)c1ccc(N2CCCC2=O)cc1	Nrf2 block 14.6µM
O=C(CNC(=O)C1CCCCC1)OCC(=O)c1ccc2c(c1)CCC2	none (no result: Nrf2 activator)
COc1ccccc1NS(=O)(=O)c1cccc(C(=O)N/N=C/c2c(C)nn(-c3ccccc3)c2N2CCCC2)c1	Nrf2 block 18µM
O=C(CS(=O)(=O)c1cccc2nsnc12)N1CCN(c2cccc(C(F)(F)F)c2)CC1	none (no result: Nrf2 block)
Cc1ccc(N2CC(C(=O)Nc3ccc(S(=O)(=O)N4CCCC4)cc3)CC2=O)cc1 (stereo not given)	Nrf2 block inconclusive
O=C(Nc1nc2ccccc2n1CCN1CCOCC1)c1ccc(COc2ccccc2Br)o1	Nrf2 block 13µM
O=C(Cn1nc(Cc2cccnc2)c2ccccc2c1=O)Nc1cccc(C(F)(F)F)c1	Nrf2 block inconclusive
COC(=O)c1ccc(-c2ccc(C3C4C=CCC(C)C4C(=O)N3Cc3ccccc3)c(F)c2)cc1 (stereo not given)	Nrf2 block 10µM (no result: Nrf2 activator)
Cc1ccc(NC(=O)COc2ccccc2)cc1S(=O)(=O)N1CCCCC1	none (no result: Nrf2 block, Pin1 inh, A549 viability)
CCOc1ccc(N2C(=O)C(Cl)=C(Nc3ccccc3O)C2=O)cc1	Nrf2 activator 13µM
C[C@@H](/C=C/c1ccc2ccccc2c1)C1COC(=O)C[C@H]1O (stereo not given in full)	none (no result: Nrf2 activator)
Cc1noc(C)c1-c1ccc2ncnc(NCc3cccn3C)c2c1	none (no result: Nrf2 activator)
Cc1ccc(Oc2ncccc2NC(=O)CC2(CC(=O)O)CCCC2)c2c1CCC2	none
Cc1ccc(CCNC(=O)CCCn2c(=O)c3cccn3c3ccc(F)cc32)cc1	none
CC(=O)c1cccc(NC(=O)N2CCCCCC2)c1	none
Cc1ccc(CNC(=O)c2cnc3c(-c4ccccc4)c(C)nn3c2C)o1	none
CCOC(=O)c1cc(-c2ccc(C)cc2)n(CCC(=O)Nc2ccc(C(C)C)cc2)c1C	Nrf2 block inconclusive
N#Cc1ccc(NC(=O)C2Cc3ccccc3CN2S(=O)(=O)c2ccc(F)cc2)cc1 (stereo not given)	Nrf2 block 23µM, A549 viability inconclusive
Cc1ccc(C(=O)NNC(=S)NC(=O)c2ccccc2)cc1	Nrf2 block 16.4µM, A549 viability inconclusive
Cc1ccc(S(=O)(=O)c2nnn3c2nc(N2CCCC(C)C2)c2cc(Cl)ccc23)cc1C (stereo not given)	none
O=C(Cn1cnc2onc(-c3ccc(F)cc3)c2c1=O)Nc1cccc(C(F)(F)F)c1	Nrf2 block 23µM, Pin1 inh inconclusive
COc1ccccc1N=Cc1c(C)c(C#N)c2[nH]c3ccccc3n2c1=O	Pin1 inh inconclusive
O=S(=O)(NC1CC1)c1ccc(S(=O)(=O)N2CCCc3ccccc32)cc1	Nrf2 block 23µM
O=C(Nc1ccc(N2CCCCC2)c(S(=O)(=O)Nc2ccccc2Cl)c1)c1cccnc1	Nrf2 block inconclusive, Pin1 inh inconclusive
Cc1cc(C)n2nc(/C(C#N)=C/c3ccccn3)c(C#N)c2n1	Nrf2 activator 7.9µM
COc1ccc(CCNC(=O)c2nc(-c3cccs3)no2)cc1OC	Nrf2 block 20.6µM
